Among the data in PubChem BioAssay (NCATS) are Potency, activation and activity change, negative = inhibition values, retold here.

Inconclusive results are not listed. Values without a mark were called inactive. Active and inactive are the calls of the source. The call rests on the fitted dose curve; in most records, active means well fitted curve in the direction sought with a large enough effect; inconclusive means small, poorly fitted or top-dose-only effect, or another doubt; inactive means no such curve, though single readings can be large; an effect the other way counts as inactive or inconclusive.

Experiment [1] deals with Rap guanine nucleotide exchange factor 3 (Homo sapiens) (UniProt O95398). The experiment is described as follows: Confirmatory qHTS for antagonist of cAMP-regulated guanine nucleotide exchange factor 3 (EPAC1) (AID 1645880). Further: nearly all actives have a fitted effect of over 55% in size. Further: potency means the concentration at half of the fitted maximal effect.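 On activity, negative = inhibition: plate controls were DMSO only for no effect and full effect of the ATA control for full effect.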 Particulars: EPAC1 Rap1B-BODIPY-GDP exchange, fluorescence; activity, negative = inhibition: at 115 µM (top of the series). The gist of the method: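 Nucleotide exchange uses 100 nM EPAC1, 250 nM RAP1B-BODIPY-GDP and 50 uM GDP, with compounds in a concentration-titration series. After 5 min at room temperature, fluorescence (480 nm ex/540 nm em) is read every 5 min for 30 min. Data are normalized to control ATA and DMSO.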
Rap guanine nucleotide exchange factor 3 (Homo sapiens), sequence (O95398 whole entry, looked up): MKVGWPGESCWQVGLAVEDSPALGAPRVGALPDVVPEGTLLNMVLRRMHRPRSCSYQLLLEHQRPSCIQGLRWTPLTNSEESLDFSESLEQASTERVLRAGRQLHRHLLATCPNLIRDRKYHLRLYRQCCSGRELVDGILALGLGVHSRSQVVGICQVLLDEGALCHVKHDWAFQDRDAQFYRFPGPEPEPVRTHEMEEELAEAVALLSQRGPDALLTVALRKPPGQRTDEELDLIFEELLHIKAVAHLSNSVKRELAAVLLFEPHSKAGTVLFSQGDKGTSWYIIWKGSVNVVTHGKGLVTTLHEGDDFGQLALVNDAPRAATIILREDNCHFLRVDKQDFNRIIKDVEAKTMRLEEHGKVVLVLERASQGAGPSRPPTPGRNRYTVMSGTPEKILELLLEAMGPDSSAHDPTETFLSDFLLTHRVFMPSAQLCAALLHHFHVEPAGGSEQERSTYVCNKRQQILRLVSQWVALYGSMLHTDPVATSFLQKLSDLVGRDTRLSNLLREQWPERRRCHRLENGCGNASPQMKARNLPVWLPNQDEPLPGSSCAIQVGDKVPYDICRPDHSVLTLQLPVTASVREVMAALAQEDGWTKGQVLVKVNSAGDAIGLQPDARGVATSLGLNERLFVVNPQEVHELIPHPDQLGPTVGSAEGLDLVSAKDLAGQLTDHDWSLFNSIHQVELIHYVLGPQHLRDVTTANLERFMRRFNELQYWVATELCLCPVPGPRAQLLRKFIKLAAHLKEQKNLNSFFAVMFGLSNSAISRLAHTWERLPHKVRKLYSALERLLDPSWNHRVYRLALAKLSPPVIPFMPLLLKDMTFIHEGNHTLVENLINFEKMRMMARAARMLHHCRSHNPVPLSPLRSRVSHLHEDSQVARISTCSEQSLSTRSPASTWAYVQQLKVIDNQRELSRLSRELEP
A general note: Quantitative high-throughput screening tests each substance at several concentrations.

For experiment [2] the target is unchanged. The experiment is described as follows: Confirmatory qHTS for agonist of cAMP-regulated guanine nucleotide exchange factor 3 (EPAC1) (AID 1645881).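 Further: EPAC1 catalysed release of BODIPY-GDP from Rap1B seen as fluorescence loss; 100% = effect of cAMP agonist control; nearly all actives have a fitted effect of over 75% in size.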
Experiment [3] has as its target Rap guanine nucleotide exchange factor 4 (Homo sapiens) (UniProt Q8WZA2). The experiment is described as follows: Confirmatory qHTS for agonist of cAMP-regulated guanine nucleotide exchange factor 4 (EPAC2) (AID 1645884).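 Further: nucleotide exchange releases bodipy-GDP from Rap1 and this lowers its fluorescence; on the % scale 0 is the no-effect control and ±100 the full control effect; nearly all actives have a fitted effect of over 65% in size.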
Experiment [4] shares this target. The experiment is described as follows: Confirmatory qHTS for antagonist of cAMP-regulated guanine nucleotide exchange factor 4 (EPAC2) (AID 1645885). Further: nearly all actives have a fitted effect of over 25% in size. On activity change, negative = inhibition: on the % scale 0 is the no-effect control and ±100 the full control effect.
In experiment [5] the target is Rap guanine nucleotide exchange factor 3 (Homo sapiens) (UniProt O95398). Briefly: Counterscreen qHTS for antagonist of cAMP-regulated guanine nucleotide exchange factor 3 (EPAC1) (AID 1645888).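 Further: fluorescence loss as bound BODIPY-GDP is released from Rap1B; % of control where 0% means no effect.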 In a few lines:
(§1)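 Measured: fluorescence of BODIPY-GDP bound to Rap1B, which falls as exchange proceeds. Conditions include 50 uM competing GDP, 5 and 30 min reads, and a later cAMP challenge for antagonist detection.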

For experiment [6] the target is unchanged. The experiment is described as follows: Counterscreen qHTS for agonist of cAMP-regulated guanine nucleotide exchange factor 3 (EPAC1) (AID 1645889). Further: % of control where 0% means no effect; nearly all actives have a fitted effect of over 40% in size. The gist of the method: as §1
In general terms: A counterscreen serves to expose hits that act by an unwanted route or on another target.

Rap guanine nucleotide exchange factor 4 (Homo sapiens), sequence (Q8WZA2 whole entry, looked up): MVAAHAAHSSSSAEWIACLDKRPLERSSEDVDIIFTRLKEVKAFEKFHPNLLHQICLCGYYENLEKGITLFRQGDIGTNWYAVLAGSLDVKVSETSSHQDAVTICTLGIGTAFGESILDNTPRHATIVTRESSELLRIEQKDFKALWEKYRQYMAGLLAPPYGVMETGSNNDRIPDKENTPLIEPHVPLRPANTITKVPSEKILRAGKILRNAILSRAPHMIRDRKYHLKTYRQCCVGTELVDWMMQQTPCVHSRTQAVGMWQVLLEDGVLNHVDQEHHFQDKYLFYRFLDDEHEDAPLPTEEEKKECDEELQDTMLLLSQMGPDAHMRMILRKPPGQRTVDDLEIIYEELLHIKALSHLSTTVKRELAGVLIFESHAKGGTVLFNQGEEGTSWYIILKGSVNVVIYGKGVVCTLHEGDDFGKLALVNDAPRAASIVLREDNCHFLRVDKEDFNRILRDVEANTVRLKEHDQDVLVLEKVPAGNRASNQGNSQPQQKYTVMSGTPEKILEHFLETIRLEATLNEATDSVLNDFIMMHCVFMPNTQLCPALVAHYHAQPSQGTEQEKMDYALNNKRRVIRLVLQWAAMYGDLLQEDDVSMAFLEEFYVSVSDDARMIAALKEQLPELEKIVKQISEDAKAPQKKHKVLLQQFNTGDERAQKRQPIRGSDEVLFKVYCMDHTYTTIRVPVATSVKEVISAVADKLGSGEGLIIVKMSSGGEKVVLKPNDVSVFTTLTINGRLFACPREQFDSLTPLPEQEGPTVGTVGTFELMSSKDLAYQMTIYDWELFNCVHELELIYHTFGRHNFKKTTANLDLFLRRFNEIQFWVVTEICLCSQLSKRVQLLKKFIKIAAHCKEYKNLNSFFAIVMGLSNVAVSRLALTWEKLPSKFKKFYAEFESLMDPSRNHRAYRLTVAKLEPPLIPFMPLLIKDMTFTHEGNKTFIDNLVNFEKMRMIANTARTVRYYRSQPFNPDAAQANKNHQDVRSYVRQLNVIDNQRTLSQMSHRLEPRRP

As for `O=C(CNC(=O)c1sc2ccccc2c1Cl)NCc1cccc(C(F)(F)F)c1`, the Potency entry in experiment [1], in experiment [2], in experiment [3], in experiment [4], in experiment [5] and in experiment [6] was “inactive” in each case.
For `Cc1cccc(C)c1Nc1nn2c(=O)c3cc4c(cc3nc2s1)OCO4`, the Potency entry in experiment [1], in experiment [2], in experiment [3], in experiment [4], in experiment [5] and in experiment [6] was “inactive” in each case.
For `COc1ccc(C2CC(c3cccs3)=NN2C(=O)c2ccco2)cc1OC` (stereo not given), the Potency entry in experiment [1], in experiment [2] and in experiment [4] was “inactive” throughout. Further, the activation is 4.11% [at 17.1 µM, percent relative to cAMP agonist control] in experiment [3] and 31.8% [at 30.8 µM] in experiment [6]. Further, the activity change, negative = inhibition in experiment [5] was -16.2% [at 30.8 µM].
Take `C/C(=N\NC(=O)c1cc(O)ccc1O)c1cccc(NC(=O)c2ccc(Cl)cc2)c1`: in experiment [1], the Potency was 75.7 µM (active). The Potency entry in experiment [2], in experiment [3], in experiment [4], in experiment [5] and in experiment [6] was “inactive” each time.
On to `O=C(CSc1nc2ccsc2c(=O)n1CC1CCC(C(=O)O)CC1)c1ccc(Cl)cc1` (stereo not given), for which the Potency in experiment [1] is 47.8 µM (active). Further, the Potency entry in experiment [2], in experiment [3], in experiment [4], in experiment [5] and in experiment [6] was “inactive” each time.
With `O=C(COc1ccccc1/C=C\c1[nH]c(=O)[nH]c(=O)c1[N+](=O)[O-])Nc1ccccc1`, the Potency in experiment [1] is 10 µM (active). Also, the Potency result in experiment [2] and in experiment [4] was “inactive” each time. The activation was 2.16% [at 17.1 µM, percent relative to cAMP agonist control] in experiment [3] and 7.06% [at 30.8 µM] in experiment [6]. Further, the activity change, negative = inhibition in experiment [5] was 2.03% [at 30.8 µM].
Take `CCCCn1cc2c(c1-c1ccccc1Br)c(=O)n(C)c(=O)n2C`: the Potency entry in experiment [1], in experiment [2], in experiment [3], in experiment [4], in experiment [5] and in experiment [6] was “inactive” in each case.
For `CN(C(=O)CSc1nc2[nH]ncc2c(=O)[nH]1)c1ccccc1`, the Potency entry in experiment [1], in experiment [2] and in experiment [4] was “inactive” in each case. The activation was 1.67% [at 17.1 µM, percent relative to cAMP agonist control] in experiment [3] and -11.1% [at 30.8 µM] in experiment [6]. Moreover, in experiment [5], the activity change, negative = inhibition is -21.3% [at 30.8 µM].
Consider `COc1cccc(/C=N/NC(=O)c2cc3cc([N+](=O)[O-])ccc3s2)c1O`, for which the Potency in experiment [1] is 35.5 µM (active). Further, the Potency result in experiment [2] and in experiment [4] was “inactive” throughout. The activation is 10.9% [at 17.1 µM, percent relative to cAMP agonist control] in experiment [3] and 26.8% [at 30.8 µM] in experiment [6]. Further, the activity change, negative = inhibition in experiment [5] is -2.63% [at 30.8 µM].
For `CC1(C(=O)NS(=O)(=O)c2ccc3c(c2)CCO3)CCN1C(=O)C1(c2ccc(Cl)cc2)CCC1` (stereo not given), in experiment [1], the Potency is 39.8 µM (active). The Potency result in experiment [2] and in experiment [4] was “inactive” throughout. Also, the activation in experiment [3] was 1.36% [at 17.1 µM, percent relative to cAMP agonist control]; in experiment [6], 34% [at 30.8 µM]. Also, the activity change, negative = inhibition in experiment [5] was -29.8% [at 30.8 µM].
Regarding `COc1ccc(/C=N/Nc2ncnc3sc(C)c(C)c23)cc1`, the Potency entry in experiment [1], in experiment [2], in experiment [3], in experiment [4], in experiment [5] and in experiment [6] was “inactive” each time.
On to `CN(Cc1ccccc1)C(=O)C1CCCN(Cc2cccc(Cl)c2)C1` (stereo not given), for which the Potency entry in experiment [1], in experiment [2], in experiment [3], in experiment [4], in experiment [5] and in experiment [6] was “inactive” throughout.
As for `COc1ccc(-c2ccc(C(=O)NCCN3CCOCC3)c3occc23)c(C)c1`, the Potency result in experiment [1], in experiment [2], in experiment [3], in experiment [4], in experiment [5] and in experiment [6] was “inactive” each time.
On to `COc1cc2c(cc1OC)CN(C(C)C(=O)N1CCc3ccccc31)CC2` (stereo not given), for which the Potency result in experiment [1], in experiment [2], in experiment [3], in experiment [4], in experiment [5] and in experiment [6] was “inactive” throughout.
For `COc1cccc2c1Oc1ncccc1N(C(=O)CCC(=O)NCc1cccc(C)c1)C2`, the Potency entry in experiment [1], in experiment [2], in experiment [3], in experiment [4], in experiment [5] and in experiment [6] was “inactive” in each case.
On to `Cc1ccc(NC(=O)CN2C(=O)C(c3ccc(C(C)(C)C)cc3)=NC2(C)C)cc1`, for which the Potency result in experiment [1], in experiment [2], in experiment [3], in experiment [4], in experiment [5] and in experiment [6] was “inactive” each time.
As for `O=C(CCCOc1ccccc1)Nc1ccc(Cl)cn1`, the Potency entry in experiment [1], in experiment [2], in experiment [3], in experiment [4], in experiment [5] and in experiment [6] was “inactive” in each case.
As to `Cc1cc(-c2nn(-c3ccccc3F)cc2CN2CCCC(O)C2)c(C)s1` (stereo not given), the Potency result in experiment [1], in experiment [2] and in experiment [4] was “inactive” each time. For the same compound, the activation in experiment [3] is 2.57% [at 17.1 µM, percent relative to cAMP agonist control]; in experiment [6], 23.9% [at 30.8 µM]. Moreover, in experiment [5], the activity change, negative = inhibition was -17.9% [at 30.8 µM].
As to `O=C(c1ccccc1)c1coc2ccc(O)c(Cl)c12`, the Potency entry in experiment [1], in experiment [2] and in experiment [4] was “inactive” throughout. In addition, the activation is 4.32% [at 17.1 µM, percent relative to cAMP agonist control] in experiment [3] and 44.7% [at 30.8 µM] in experiment [6]. The activity change, negative = inhibition in experiment [5] is -20.3% [at 30.8 µM].
As for `CCc1ccc(NC(=O)COC(=O)CCC2CCCC2)cc1`, the Potency result in experiment [1], in experiment [2], in experiment [3], in experiment [4], in experiment [5] and in experiment [6] was “inactive” each time.
